Inconclusive results are not listed. Activity calls are given as the source filed them. The call rests on the fitted dose curve; in most records, active means well fitted inhibition curve with a large enough effect; inconclusive means small, poorly fitted or top-dose-only effect; inactive means flat fitted curve, though single readings scatter.
The molecules below were run on CP269 (assay: qHTS profiling for inhibitors of Plasmodium falciparum proliferation (AID 504749;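 further: 0% = DMSO vehicle and full inhibition = artemisinin control; nearly all actives have a fitted effect of over 60% in size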)). Settings: P. falciparum in erythrocytes, SYBR Green DNA, 72 h; series mostly up to 28.7 µM; activity, negative = inhibition: at the top concentration.
Procedure, shortened: (§1)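 Quantitative HTS: compounds pinned into medium, infected erythrocytes added (0.3% parasitemia, 2.5% hematocrit), 72 h culture at 37 C under 5% CO2. Saponin/Triton lysis with SYBR Green I, overnight RT, then fluorescence read.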
For CCCCCc1ccc(C)cc1O, the “activity, negative = inhibition” value was -8.07% (inactive).
C=CC(C)(O)CC/C=C(\C)CCC=C(C)C (configuration not stated) was tested, and the “activity, negative = inhibition” value was -0.461% (inactive).
For Cc1ccc(S(=O)(=O)NCl)cc1, the “activity, negative = inhibition” value was 1.71% (inactive).
For CN1c2c(nc(N)[nH]c2=O)NCC1CNc1ccc(C(=O)NC(CCC(=O)O)C(=O)O)cc1 (configuration not stated), the “activity, negative = inhibition” value was 1.1% (inactive).
For NC(=O)[C@@H]1CCCN1C(=O)[C@H](Cc1cnc[nH]1)NC(=O)[C@@H]1CCC(=O)N1, the “activity, negative = inhibition” value was 0.0515% (inactive).
CN(C)CCOc1ccc(/C(=C(/CCCl)c2ccccc2)c2ccccc2)cc1 was tested, and the “activity, negative = inhibition” value was -9.16% (inactive).
For CC1(O)CCC(C(C)(C)O)CC1 (configuration not stated), the “activity, negative = inhibition” value was -1.68% (inactive).
COc1ccccc1N1CCN(CCCC(=O)c2ccc(F)cc2)CC1 was tested, and the “activity, negative = inhibition” value was -7.6% (inactive).
CC(C)[C@@H](N)C(=O)O was tested, and the “activity, negative = inhibition” value was -1.53% (inactive).
With CN(C)c1ccc(C(=C2C=CC(=[N+](C)C)C=C2)c2c(O)c(S(=O)(=O)[O-])cc3cc(S(=O)(=O)O)ccc23)cc1 the “activity, negative = inhibition” value was -2.67% (inactive).
With COc1cc(S(C)=O)ccc1-c1nc2ncccc2[nH]1 (configuration not stated) the “activity, negative = inhibition” value was -7.51% (inactive).
For Oc1cc(O)cc(O)c1, the “activity, negative = inhibition” value was -4.38% (inactive).
In the case of N[C@H](CC(=O)O)C(=O)O, the “activity, negative = inhibition” value is reported as -0.259% (inactive).
In the case of C/C=C/C=C/C(=O)O, the “activity, negative = inhibition” value is reported as -2.66% (inactive).
In the case of C=C(C)C1CC=C(C)CC1 (configuration not stated), the “activity, negative = inhibition” value is reported as 5.28% (inactive).
In the case of Nc1ncnc2c1ncn2[C@H]1CC[C@@H](CO)O1, the “activity, negative = inhibition” value is reported as -4.3% (inactive).
With NCC[C@H](O)C(=O)N[C@@H]1C[C@H](N)[C@@H](O[C@H]2O[C@H](CN)CC[C@H]2N)[C@H](O)[C@H]1O[C@H]1O[C@H](CO)[C@@H](O)[C@H](N)[C@H]1O the “activity, negative = inhibition” value was -0.991% (inactive).
[O]=[Bi][O]C(=O)[O][Bi]=[O] was tested, and the “activity, negative = inhibition” value was 1.26% (inactive).
In the case of Cc1c(Cl)cccc1Nc1ncccc1C(=O)O, the “activity, negative = inhibition” value is reported as -1.22% (inactive).
In the case of CC1(C)S[C@@H]2[C@H](NC(=O)C3(N)CCCCC3)C(=O)N2[C@H]1C(=O)O, the “activity, negative = inhibition” value is reported as 2.6% (inactive).
For CCCCCCCCCCCC(=O)OCC(O)CO (configuration not stated), the “activity, negative = inhibition” value was -9.28% (inactive).
With COc1ccc(C(=O)c2ccc(C)cc2)c(O)c1 the “activity, negative = inhibition” value was 11.4% (inactive).
For O=C1NCCN1c1ncc([N+](=O)[O-])s1, the “activity, negative = inhibition” value was -3.23% [at 12.8 µM] (inactive).

What follows are molecules tested on CP286 in the same assay as above. Settings: P. falciparum in erythrocytes, SYBR Green DNA, 72 h; series mostly up to 28.7 µM; activity, negative = inhibition: at the top concentration.
Procedure, shortened: as §1
With CCCOC(=O)c1ccccc1O the “activity, negative = inhibition” value was -0.0619% (inactive).
With COc1cc2c(cc1OC)[C@@H](Cc1cc(OC)c(OC)c(OC)c1)[N+](C)(CCCOC(=O)CC/C=C/CCC(=O)OCCC[N+]1(C)CCc3cc(OC)c(OC)cc3[C@H]1Cc1cc(OC)c(OC)c(OC)c1)CC2 (some centres not stated) the “activity, negative = inhibition” value was -19.8% (inactive).
OC[C@H]1O[C@@](CO)(O[C@H]2O[C@H](CO)[C@@H](O)[C@H](O)[C@H]2O)[C@@H](O)[C@@H]1O was tested, and the “activity, negative = inhibition” value was -0.523% (inactive).
CCC(Cc1c(I)cc(I)c(O)c1I)C(=O)O (configuration not stated) was tested, and the “activity, negative = inhibition” value was -1.61% (inactive).
With Nc1ncnc2c1ncn2CCOCP(=O)(O)O the “activity, negative = inhibition” value was -0.273% (inactive).
O=C(O)CCC/C=C\C[C@@H]1[C@@H](/C=C/[C@@H](O)COc2cccc(Cl)c2)[C@H](O)C[C@@H]1O was tested, and the “activity, negative = inhibition” value was 0.881% (inactive).
For N=C(N)n1cccn1, the “activity, negative = inhibition” value was -14.1% (inactive).
For CCSc1ccc2c(c1)N(CCCN1CCN(C)CC1)c1ccccc1S2, the “activity, negative = inhibition” value was -19.9% [at 12.8 µM] (inactive).
For CC(C)c1nc(N(C)S(C)(=O)=O)nc(-c2ccc(F)cc2)c1/C=C/C(O)CC(O)CC(=O)O (configuration not stated), the “activity, negative = inhibition” value was 0.622% (inactive).
For CCOC(C)OCC, the “activity, negative = inhibition” value was 0.189% (inactive).
NCCN was tested, and the “activity, negative = inhibition” value was 0.128% (inactive).
For CC(CC=O)CCCC(C)(C)O (configuration not stated), the “activity, negative = inhibition” value was 2.07% (inactive).
With CC(C)(COP(=O)(O)OP(=O)(O)OC[C@H]1O[C@@H](n2cnc3c(N)ncnc32)[C@H](O)[C@@H]1OP(=O)(O)O)C(O)C(=O)NCCC(=O)NCCS (some centres not stated) the “activity, negative = inhibition” value was 0.0984% (inactive).
O=C1c2ccccc2CN2C(=O)c3ccccc3CN12 was tested, and the “activity, negative = inhibition” value was 0.215% (inactive).
With O=C1c2ccccc2C(=O)C1c1ccc(F)cc1 the “activity, negative = inhibition” value was -3.79% (inactive).
CNC(=O)C[C@@H](N)C(=O)N[C@@H](C(=O)N[C@@H]1C(=O)N2[C@@H]1SC(C)(C)[C@@H]2C(=O)O)c1ccc(O)cc1 was tested, and the “activity, negative = inhibition” value was 0.47% (inactive).
CCCCCc1ccc(C)cc1O was tested, and the “activity, negative = inhibition” value was 3.08% (inactive).
In the case of C=CC(C)(O)CC/C=C(\C)CCC=C(C)C (configuration not stated), the “activity, negative = inhibition” value is reported as 1.36% (inactive).
For Cc1ccc(S(=O)(=O)NCl)cc1, the “activity, negative = inhibition” value was 0.788% (inactive).
In the case of CN1c2c(nc(N)[nH]c2=O)NCC1CNc1ccc(C(=O)NC(CCC(=O)O)C(=O)O)cc1 (configuration not stated), the “activity, negative = inhibition” value is reported as -0.535% (inactive).
For NC(=O)[C@@H]1CCCN1C(=O)[C@H](Cc1cnc[nH]1)NC(=O)[C@@H]1CCC(=O)N1, the “activity, negative = inhibition” value was 0.356% (inactive).
For CN(C)CCOc1ccc(/C(=C(/CCCl)c2ccccc2)c2ccccc2)cc1, the “activity, negative = inhibition” value was -5.56% (inactive).
In the case of CC1(O)CCC(C(C)(C)O)CC1 (configuration not stated), the “activity, negative = inhibition” value is reported as -0.386% (inactive).
With COc1ccccc1N1CCN(CCCC(=O)c2ccc(F)cc2)CC1 the “activity, negative = inhibition” value was -8.65% (inactive).
For CC(C)[C@@H](N)C(=O)O, the “activity, negative = inhibition” value was -3.87% (inactive).
With CN(C)c1ccc(C(=C2C=CC(=[N+](C)C)C=C2)c2c(O)c(S(=O)(=O)[O-])cc3cc(S(=O)(=O)O)ccc23)cc1 the “activity, negative = inhibition” value was -11% (inactive).
With COc1cc(S(C)=O)ccc1-c1nc2ncccc2[nH]1 (configuration not stated) the “activity, negative = inhibition” value was -0.0521% (inactive).
For Oc1cc(O)cc(O)c1, the “activity, negative = inhibition” value was -0.267% (inactive).
With N[C@H](CC(=O)O)C(=O)O the “activity, negative = inhibition” value was -1.19% (inactive).
In the case of C/C=C/C=C/C(=O)O, the “activity, negative = inhibition” value is reported as -1.39% (inactive).
For C=C(C)C1CC=C(C)CC1 (configuration not stated), the “activity, negative = inhibition” value was 0.593% (inactive).
In the case of Nc1ncnc2c1ncn2[C@H]1CC[C@@H](CO)O1, the “activity, negative = inhibition” value is reported as -0.159% (inactive).
With NCC[C@H](O)C(=O)N[C@@H]1C[C@H](N)[C@@H](O[C@H]2O[C@H](CN)CC[C@H]2N)[C@H](O)[C@H]1O[C@H]1O[C@H](CO)[C@@H](O)[C@H](N)[C@H]1O the “activity, negative = inhibition” value was 0.948% (inactive).
With [O]=[Bi][O]C(=O)[O][Bi]=[O] the “activity, negative = inhibition” value was -0.358% (inactive).
For Cc1c(Cl)cccc1Nc1ncccc1C(=O)O, the “activity, negative = inhibition” value was 0.12% (inactive).
CC1(C)S[C@@H]2[C@H](NC(=O)C3(N)CCCCC3)C(=O)N2[C@H]1C(=O)O was tested, and the “activity, negative = inhibition” value was -8.51% (inactive).
In the case of CCCCCCCCCCCC(=O)OCC(O)CO (configuration not stated), the “activity, negative = inhibition” value is reported as -0.119% (inactive).
For COc1ccc(C(=O)c2ccc(C)cc2)c(O)c1, the “activity, negative = inhibition” value was 1.03% (inactive).
With O=C1NCCN1c1ncc([N+](=O)[O-])s1 the “activity, negative = inhibition” value was -11% [at 12.8 µM] (inactive).

Source: PubChem BioAssay (NCATS)
